In PubChem BioAssay AID1159580 (chemical genetic matrix, 2015):
“And” between values parts separate entries of the source, which are not always exact repeats. Identical values can stand only once. Hit rate of the full screen: of about 5,500 compounds, about 2,000 (36%) were called active. Inconclusive results (about 18%) are left out. Cut-off read from the data, not from the text of the source: active = normalized growth mostly below about 0.91 (no sharp cut-off); inconclusive = no clear call, values can overlap the other calls; inactive = mostly above about 0.92. The list shows a part of the results.

Test: chemical genetic growth profiling, strain panel (AID 1159580);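 note: tested at 20 µM; growth read once vehicle control cultures reached saturation at 30 °C; 1 = growth at the plate median or of vehicle wells; lower values mean less growth of the strain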
Settings: growth OD

Measured: normalized growth

CN(C)C(=O)Oc1cccc([N+](C)(C)C)c1
inactive: S. cerevisiae deletion strains, locus YJR075W, strain HOC1, hits give low values 1.02 | S. cerevisiae deletion strains, locus YKL009W, strain mrt4, hits give low values 0.969 | S. cerevisiae deletion strains, locus YKL068W, hits give low values 0.988 | S. cerevisiae deletion strains, locus YKL085W, strain MDH1 (second series), hits give low values 0.985 | S. cerevisiae deletion strains, locus YKL085W, strain MDH1, hits give low values 0.985 | S. cerevisiae deletion strains, locus YKL160W, strain elf1, hits give low values 0.996 | S. cerevisiae deletion strains, locus YKL190W, strain CNB1, hits give low values 1 | S. cerevisiae deletion strains, locus YKR001C, strain vps1, hits give low values 0.983 | S. cerevisiae deletion strains, locus YKR026C, strain gcn3, hits give low values 0.984 | S. cerevisiae deletion strains, locus YKR091W, strain srl3, hits give low values 0.995 | S. cerevisiae deletion strains, locus YLL001W, strain dnm1, hits give low values 0.988 | S. cerevisiae deletion strains, locus YLL026W, hits give low values 1 | S. cerevisiae deletion strains, locus YLL041C, strain sdh2, hits give low values 1.01 | S. cerevisiae deletion strains, locus YLR027C, strain aat2, hits give low values 0.984 | S. cerevisiae deletion strains, locus YLR039C, strain RIC1, hits give low values 0.985 | S. cerevisiae deletion strains, locus YLR058C, strain SHM2, hits give low values 0.996 | S. cerevisiae deletion strains, locus YLR102C, strain apc9, hits give low values 0.995 | S. cerevisiae deletion strains, locus YLR113W, strain HOG1, hits give low values 0.989 | S. cerevisiae deletion strains, locus YLR221C, strain rsa3, hits give low values 0.99 | S. cerevisiae deletion strains, locus YLR258W, strain gsy2, hits give low values 1 | S. cerevisiae deletion strains, locus YLR262C, strain YPT6 (second series), hits give low values 1 | S. cerevisiae deletion strains, locus YLR262C, strain YPT6, hits give low values 1.02 | S. cerevisiae deletion strains, locus YLR268W, strain sec22, hits give low values 0.956 | S. cerevisiae deletion strains, locus YLR320W, strain mms22, hits give low values 0.996 | S. cerevisiae deletion strains, locus YLR330W, strain CHS5, hits give low values 0.982 | S. cerevisiae deletion strains, locus YLR342W, strain FKS1 (second series), hits give low values 0.998 | S. cerevisiae deletion strains, locus YLR342W, strain FKS1, hits give low values 1.01 | S. cerevisiae deletion strains, locus YLR357W, strain rsc2, hits give low values 0.964 | S. cerevisiae deletion strains, locus YLR370C, strain arc18, hits give low values 1 | S. cerevisiae deletion strains, locus YLR371W, strain rom2, hits give low values 0.983 | S. cerevisiae deletion strains, locus YLR384C, strain iki3, hits give low values 1 | S. cerevisiae deletion strains, locus YLR418C, strain cdc73, hits give low values 0.972 | S. cerevisiae deletion strains, locus YML016C, strain PPZ1, hits give low values 0.987 | S. cerevisiae deletion strains, locus YML032C, strain rad52, hits give low values 0.982 | S. cerevisiae deletion strains, locus YML120C, strain ndi1, hits give low values 0.999 | S. cerevisiae deletion strains, locus YML124C, strain tub3, hits give low values 0.984 | S. cerevisiae deletion strains, locus YMR058W, strain fet3, hits give low values 1.01 | S. cerevisiae deletion strains, locus YMR078C, strain ctf18, hits give low values 0.984 | S. cerevisiae deletion strains, locus YMR125W, strain sto1, hits give low values 0.976 | S. cerevisiae deletion strains, locus YMR129W, hits give low values 0.997 | S. cerevisiae deletion strains, locus YMR205C, strain PFK2, hits give low values 0.994 | S. cerevisiae deletion strains, locus YMR223W, strain ubp8, hits give low values 0.995 | S. cerevisiae deletion strains, locus YMR231W, strain pep5, hits give low values 0.999 | S. cerevisiae deletion strains, locus YMR263W, strain SAP30, hits give low values 0.996 and 1.01 | S. cerevisiae deletion strains, locus YMR307W, strain GAS1, hits give low values 0.984 and 1.02 | S. cerevisiae deletion strains, locus YNL067W, strain RPL9B, hits give low values 1.01 | S. cerevisiae deletion strains, locus YNL071W, strain lat1, hits give low values 1.01 | S. cerevisiae deletion strains, locus YNL153C, strain GIM3, hits give low values 1.01 | S. cerevisiae deletion strains, locus YNL175C, strain NOP13, hits give low values 1.01 | S. cerevisiae deletion strains, locus YNL183C, strain NPR1, hits give low values 0.953 | S. cerevisiae deletion strains, locus YNL197C, strain WHI3, hits give low values 1.02 | S. cerevisiae deletion strains, locus YNL209W, strain ssb2, hits give low values 0.994 | S. cerevisiae deletion strains, locus YNL224C, strain SQS1, hits give low values 1 | S. cerevisiae deletion strains, locus YNL233W, strain BNI4, hits give low values 0.988 | S. cerevisiae deletion strains, locus YNL248C, strain rpa49, hits give low values 0.99 | S. cerevisiae deletion strains, locus YNL250W, strain rad50, hits give low values 0.978 | S. cerevisiae deletion strains, locus YNL271C, strain bni1, hits give low values 0.983 | S. cerevisiae deletion strains, locus YNL298W, strain CLA4, hits give low values 0.979 | S. cerevisiae deletion strains, locus YNL307C, strain MCK1, hits give low values 0.982 | S. cerevisiae deletion strains, locus YNL322C, strain KRE1 (second series), hits give low values 0.989 | S. cerevisiae deletion strains, locus YNR049C, strain mso1, hits give low values 0.98 | S. cerevisiae deletion strains, locus YNR052C, strain pop2, hits give low values 0.982 | S. cerevisiae deletion strains, locus YOL006C, strain TOP1, hits give low values 1.03 | S. cerevisiae deletion strains, locus YOL012C, strain htz1 1.09 | S. cerevisiae deletion strains, locus YOL147C, strain pex11, hits give low values 0.985 | S. cerevisiae deletion strains, locus YOR001W, strain rrp6, hits give low values 0.989 | S. cerevisiae deletion strains, locus YOR061W, strain CKA2, hits give low values 0.987 | S. cerevisiae deletion strains, locus YOR069W, strain VPS5, hits give low values 0.986 | S. cerevisiae deletion strains, locus YOR070C, strain gyp1, hits give low values 1 | S. cerevisiae deletion strains, locus YOR080W, strain dia2, hits give low values 0.996 | S. cerevisiae deletion strains, locus YOR083W, strain WHI5 (second series), hits give low values 1.01 | S. cerevisiae deletion strains, locus YOR083W, strain WHI5, hits give low values 0.998 | S. cerevisiae deletion strains, locus YOR106W, strain vam3, hits give low values 0.998 | S. cerevisiae deletion strains, locus YOR136W, strain idh2, hits give low values 0.992 | S. cerevisiae deletion strains, locus YOR144C, strain elg1, hits give low values 0.994 | S. cerevisiae deletion strains, locus YOR184W, strain ser1, hits give low values 0.99 | S. cerevisiae deletion strains, locus YOR231W, strain MKK1, hits give low values 1.02 | S. cerevisiae deletion strains, locus YOR265W, strain rbl2, hits give low values 0.996 | S. cerevisiae deletion strains, locus YOR270C, strain vph1, hits give low values 1.03 | S. cerevisiae deletion strains, locus YOR290C, strain snf2, hits give low values 1.01 | S. cerevisiae deletion strains, locus YOR316C, strain cot1, hits give low values 0.994 | S. cerevisiae deletion strains, locus YPL051W, strain arl3, hits give low values 1 | S. cerevisiae deletion strains, locus YPL055C, strain LGE1, hits give low values 1.02 | S. cerevisiae deletion strains, locus YPL078C, strain atp4, hits give low values 0.994 | S. cerevisiae deletion strains, locus YPL106C, strain sse1, hits give low values 0.973 | S. cerevisiae deletion strains, locus YPL240C, strain hsp82, hits give low values 1 | S. cerevisiae deletion strains, locus YPL241C, strain CIN2, hits give low values 1 | S. cerevisiae deletion strains, locus YPL256C, strain CLN2, hits give low values 0.986 | S. cerevisiae deletion strains, locus YPR119W, strain clb2, hits give low values 0.995 | S. cerevisiae deletion strains, locus YPR141C, strain kar3, hits give low values 0.978 | S. cerevisiae deletion strains, locus YPR163C, strain tif3, hits give low values 0.984 | S. cerevisiae deletion strains, locus YPR167C, strain met16, hits give low values 0.984 | S. cerevisiae deletion strains, strain wtn01, hits give low values 0.964 | S. cerevisiae strains, strain wild type, hits give low values 1.01
